# ALDH1A1 inh = ALDH1A1 (human) enzyme inhibition; P00352; Purified ALDH1A1, NADH fluorescence, propionaldehyde substrate; Potency, µM (doses to about 75.3 µM), without a hit: at the highest dose activity, negative = inhibition, hits mostly inhibitors; 7.3% of 220,000 active; AID 1030;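 note: plate controls were no enzyme wells and a reference inhibitor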
# Target sequence (P00352 whole entry, looked up): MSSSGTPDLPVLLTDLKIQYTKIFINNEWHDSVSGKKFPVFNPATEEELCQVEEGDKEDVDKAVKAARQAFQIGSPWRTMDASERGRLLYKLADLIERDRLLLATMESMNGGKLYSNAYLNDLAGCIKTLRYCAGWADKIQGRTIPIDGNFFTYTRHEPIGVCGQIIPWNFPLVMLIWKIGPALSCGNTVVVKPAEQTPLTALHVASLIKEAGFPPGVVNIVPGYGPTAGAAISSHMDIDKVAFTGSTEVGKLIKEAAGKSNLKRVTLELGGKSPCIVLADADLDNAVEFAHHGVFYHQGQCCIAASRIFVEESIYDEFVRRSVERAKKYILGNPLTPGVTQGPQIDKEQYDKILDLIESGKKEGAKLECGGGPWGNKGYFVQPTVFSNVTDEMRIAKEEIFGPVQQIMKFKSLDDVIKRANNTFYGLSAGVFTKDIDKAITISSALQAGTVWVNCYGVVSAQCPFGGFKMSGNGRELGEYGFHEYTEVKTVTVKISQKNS
# HTT aggregate = inhibitors of mutant huntingtin aggregate formation in PC12 cells; PC12 HttQ103-GFP aggregates, Acumen cytometry, 40 h; Potency, µM (series often up to 46.1 µM), for the others: top-dose activity change, negative = inhibition, hits mostly inhibitors; 1.1% of 220,000 active; AID 1688; active = well fitted curve in the direction sought with a large enough effect; inconclusive = small, poorly fitted or top-dose-only effect, or another doubt; inactive = no such curve, though single readings can be large; an effect the other way counts as inactive or inconclusive; note: % is set by controls: 0 for no effect and ±100 for the full control effect; nearly all actives have a fitted effect of over 60% in size
#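 Compounds (qHTS titration) were added to PC12 cells expressing an ecdysone-driven HTT exon 1 Q103–GFP fusion after induction with 100 nM tebufenozide. Aggregate formation was measured as GFP objects in cell lysates.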
# HTT cytoprotect = Huntington cell model cytoprotection by ATP luminescence; PC12 HTT-Q103 induced, cytoprotection, ATP luminescence, 40 h; Potency, µM (series often up to 56.4 µM), for the others: cytoprotection (ATP increase), actives largely listed as activators; 0.14% of 230,000 active; AID 1471; active = well fitted curve in the direction sought with a large enough effect; inconclusive = small, poorly fitted or top-dose-only effect, or another doubt; inactive = no such curve, though single readings can be large; an effect the other way counts as inactive or inconclusive; note: % of control where 0% means no effect; nearly all actives have a fitted effect of over 45% in size
#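 Compounds were screened for protection of PC12 cells against cell death after tebufenozide induction (100 nM final) of mutant Huntingtin exon 1 (Q103) fused to GFP.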
# LMNA splice mod = changes lamin A minigene splicing in HeLa cells; HeLa LMNA splicing GFP/RFP minigene ratio, 48 h; Potency, µM (doses to about 46.1 µM), for the others: at the highest dose ratio change, negative = inhibition, actives largely listed as inhibitors; 0.01% of 200,000 active; AID 1487; active = well fitted inhibition curve with a large enough effect in the signal ratio, with a control signal flat, not every such curve was filed as active; inconclusive = small, poorly fitted or top-dose-only effect, or effect the other way, or a change in a side signal; the % refers to the signal ratio; note: % is set by controls: 0 for no effect and ±100 for the full control effect
#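 S3 HeLa stable clones carrying a lamin A-EGFP splicing minigene plus DsRed2 were seeded at 600 cells/well in Opti-MEM with 2% FBS, pin-dosed and incubated 48 h at 37°C. Acumen cytometry (488 nm) gave the GFP/RFP total-intensity ratio.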
# HPGD block = HPGD (human) dehydrogenase inhibition. purified HPGD, NADH fluorescence kinetic, PGE2 substrate. AID 894. 4.3% of 150,000 active. Potency, µM, without a hit: top-dose activity change, negative = inhibition, usual class: inhibitors. P15428; note: % is set by controls: 0 for no effect and ±100 for the full control effect
#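 NADH formation kinetics: reaction with 30 uM PGE2 and 1 mM NAD+ (final), 20 nM enzyme, Tris-HCl pH 8 with Tween 20, after 15 min compound preincubation at room temperature. Fluorescence change, last versus first of five reads.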
# * hit, by the source's call; ? = inconclusive; . = no result shown; ! = repeats disagree; [ ] = dose if it differs, or a comment. An excerpt weighted towards active compounds, which were near 8.8% of everything screened. Unless noted, calls come from the whole dose curve; as a rule, active = well fitted inhibition curve with a large enough effect (not every such curve was filed as active); inconclusive = small, poorly fitted or top-dose-only effect, or another doubt; inactive = no such curve, though single readings can be large or run the other way. Potency is the fitted concentration of half-maximal effect.
SMILES,ALDH1A1 inh,HTT aggregate,HTT cytoprotect,LMNA splice mod,HPGD block
CCNc1ncc2nc(CCc3ccccc3)c(=O)n(C3CC3)c2n1,?,.,-43%,-13%,.
Cc1occc1-c1nnc(SCC(=O)c2ccc(F)cc2)o1,32µM*,22%,-1%,6%,?
NC(=O)c1c(NC(=O)C2CCCO2)sc2c1CCC2 (configuration not stated),22µM*,-7%,-2%,12%,-8%
C=CCSc1n[nH]c(-c2ccc(OCCCC)cc2)n1,0%,-29%,-31%,?,16µM*
COc1ccc(N2CCN(C(=O)c3ccc(NS(=O)(=O)c4ccc(F)c(F)c4)cc3)CC2)cc1,1%,10µM*,-13%[10 µM],?,-24%
COc1cccc(N=Nc2c(N)[nH]n3c(=O)cc(-c4ccccc4)nc23)c1,4%,10µM*,-77%,-9%,-19%
CCCc1nc(SCC(=O)c2ccc(F)cc2)c2ccccc2n1,18µM*,10%,?,.,.
Cc1cc2nc3c(=O)n(C4CCCCC4)c(=O)[nH]c3nc2cc1N,25%,-2%,-10%[10 µM],5%,-18%
O=[N+]([O-])c1ccc(N2CCCC2)nc1N1CCCC1,1.4µM*,15%[9.22 µM],1%[10 µM],.,.
Cn1cccc2[nH]c(=O)nc1-2,?,-15%[9.22 µM],-2%[10 µM],.,.
CCc1ccc(CNC(=O)Cn2nc(-c3ccc(Cl)cc3)ccc2=O)cc1,.,.,.,-25%[46 µM],.
Cc1ccc(S(=O)(=O)N2c3ccccc3OCC2c2ccccc2)cc1 (configuration not stated),10%,-25%,-20%[10 µM],?,-10%
CC(=O)Nc1ccc(NC(=O)Cn2cnc3c(nnn3Cc3ccc(F)cc3)c2=O)cc1,11µM*,21%[9.22 µM],-13%,.,.
COc1ccc(-c2c(C#N)c(N)nc3sc(C(=O)c4ccccc4)c(N)c23)cc1,4µM*,-4%,-11%[10 µM],-17%,?
O=C(O)c1ccc(-c2nc(-c3ccccc3Cl)cs2)cc1,-8%,23%,-63%,-28%[46 µM],.
CCN1C(=O)c2cccc3c(S(=O)(=O)Nc4ccccc4OC)ccc1c23,4.5µM*,4%,-21%,?,-9%
O=C(CCNS(=O)(=O)c1ccc2c(c1)CCCC(=O)N2)NCc1ccccc1Cl,.,.,.,9%[46 µM],.
COc1ccc(S(=O)(=O)N2CCOCC2)cc1NC(=O)CCc1c[nH]c2ccccc12,14µM*,21%,-21%,-18%[46 µM],.
COc1ccc(OC)c(CNC(=O)C2CCN(S(=O)(=O)N3CCCC3)CC2)c1,?,19%,-7%,3%,-9%
NS(=O)(=O)c1ccc(Nc2ccc([N+](=O)[O-])c3nonc23)cc1,.,-8%[9.22 µM],8%[10 µM],.,.
CCOC(=O)C1C(c2ccccc2)NC(=S)NC1(C)O (configuration not stated),?,-12%,22%,20%[9.22 µM],.
COCCn1c(=NC(=O)/C=C/c2ccccc2)sc2cc(NC(C)=O)ccc21,-6%,-6%,16%[10 µM],?,?
CCCc1[nH]nc2c1C(/C(C)=C/c1ccccc1)C(C#N)=C(N)O2 (configuration not stated),14µM*,13%,-19%,?,-9%
O=C(NCC1CCCO1)c1csc(Nc2cccc3ccccc23)n1 (configuration not stated),-9%,-16%[9.22 µM],34%[10 µM],?,.
Cc1ccc(O)c(C2=NCCNC(C(F)(F)C(F)F)=C2)c1,-3%,?,-2%,8%,-4%
SMILES,ALDH1A1 inh,HTT aggregate,HTT cytoprotect,LMNA splice mod,HPGD block
COc1ccc(C(=O)N2CC3(CC(c4cccc([N+](=O)[O-])c4)=NO3)C[C@H]2C(=O)NCC(N)=O)cc1 (some centres not stated),11µM*,-3%,4%,8%,?
CCN(C(=O)c1ccccc1)c1ccc([N+](=O)[O-])cc1,5µM*,-8%,.,6%,-5%
Cn1cccc1-c1cc(C(=O)N2CCc3c([nH]c4ccccc34)C2c2ccccn2)[nH]n1 (configuration not stated),13µM*,18%[9.22 µM],11%[10 µM],.,.
Cc1ccc(C(=O)CC2(O)C(=O)N(Cc3ccccc3)c3ccccc32)o1 (configuration not stated),0.71µM*,-15%,-17%[0.074 µM],-1%,-12%
O=C1CC(c2ccco2)Cc2nc(N3CCc4ccccc4C3)ncc21 (configuration not stated),13µM*,31%,14%,?,?
CCOc1cc(/C=C\c2[nH]c(=O)[nH]c(=O)c2[N+](=O)[O-])ccc1OC(C)CC (configuration not stated),-2%,?,2.5µM*,?,?
CC1(C)Cc2ccccc2-c2n[nH]c(=S)n21,13µM*,-5%,-1%,?,-22%
COc1nc(Cl)nc(Cl)c1Cl (tested in a mixture with another compound),6%[13.5 µM],.,-6%[10 µM],.,-4%
N#Cc1ccccc1-c1nc(NCCN2CCOCC2)c2ccccc2n1,11%,.,-11%,-13%,.
CCC1=C2CC[C@H]3C(=O)NC(=O)[C@H]3[C@H]2[C@@]2(C)C(=O)N(CC3CC3)C(=O)N2C1=O,-2%,.,-29%,.,-8%
Cc1ccnc(N/N=C/c2ccccc2)n1,13%,2%,-8%[10 µM],-14%,-17%
CC(=O)N1CCCc2cc(S(=O)(=O)N3CCCCC3)ccc21,.,.,.,-5%[46 µM],.
C=CCOC(=O)N[C@@H](CC(C)C)/C(C(=O)OC)=C(\C)NCc1ccccc1,-4%,.,20%,.,-20%
Cc1ccc(C)c(S(=O)(=O)Nc2ccc(O)c(Sc3ncn[nH]3)c2)c1,.,34%[9.22 µM],12%[10 µM],.,.
O=C(COC(=O)c1ccc(S(=O)(=O)N2CCCCC2)cc1)NCc1ccco1,-6%,9%,-26%,-9%[46 µM],.
COc1cccc(C(c2c(C)[nH]n(-c3ccccc3)c2=O)c2c(C)[nH]n(-c3ccccc3)c2=O)c1OC,3.5µM*,7%,0%[10 µM],-14%,22µM*
CCN(CC)C(=O)CN(c1ccc(C)cc1)S(=O)(=O)c1ccc(SC)cc1,14µM*,6%,9%,8%,-8%
CCOC(=O)c1ccccc1NS(=O)(=O)c1ccc(OCC)cc1,-1%,11µM*,-44%[10 µM],?,-25%
CC1CCN(c2cc3c(cc2F)c(=O)c(S(=O)(=O)c2cccc(Cl)c2)cn3Cc2ccccc2)CC1,.,.,.,2%[46 µM],.
O=c1[nH]c2c(s1)C(c1ccc(O)cc1)C1C3CCC(C3)C1S2 (configuration not stated),11µM*,4%,-14%[10 µM],9%,?
COc1cc(C2NC(=S)NC3=C2CCc2ccccc23)cc(OC)c1OC (configuration not stated),?,10%,5%[10 µM],-9%,-15%
CCCn1c(C)nc2c(NCCN3CCOCC3)nc(C)nc21,8%,.,12%,.,-11%
CCCOc1cc(C)c(S(=O)(=O)n2ccc(C)n2)cc1C,-11%,13µM*,-17%,?,-16%
